Consider 13 compounds from PubChem BioAssay.

Calls of active or inactive are those of the source.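 The calls were made as follows, unless noted: active = compounds whose cell count with miR-34 switched on is under 0.7 times the count with it off; inactive = the rest.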

For assay [1], the system named is Aerobactin synthetase IucA (Klebsiella pneumoniae). Put plainly: IucA aerobactin synthetase inhibitors, biochemical, Tocris library, absorbance (AID 1345561; call rule not given here;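 also: 100% = enzyme without compound and 0% = no enzyme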). The conditions noted are these: purified IucA enzyme assay, absorbance (OD) read-out; stronger effect = lower value;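 tested at 8 µM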.
Assay [2] in a line: sensitizers of A549 cells to miR-34 induction, primary screen, imaging, A549 dox-inducible miR-34, nuclei and caspase counts (AID 1347080). The conditions noted are these: A549 miR-34 inducible, Hoechst nuclei count, 48 h.
Assay [3] in a line: viability rescue of complex I mutant cybrids, primary screen, cell-based, galactose medium, ATP luminescence (AID 1645843;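 active = z-score of at least 1.8 in each of two replicates, scored against plate mean and spread of sample wells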;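 also: positive z means more ATP and so rescue of galactose-driven cybrid death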). The conditions noted are these: complex I mutant cybrid cells, 72 h, stronger effect = higher value.
Setting [4] is: stronger effect = lower value, cell number ratio, induced over uninduced.
The mark [5] stands for this setting: measured here: relative caspase fold change +Dox/-Dox.
[6] abbreviates: measured here: total cells with miR-34 induction, stronger effect = lower value.
The mark [7] stands for this setting: measured here: total cells without miR-34 induction.

For the compound `COC(=O)c1sccc1S(=O)(=O)Nc1ccc(Nc2ccccc2)cc1OC`, in assay [1], the remaining activity is 87.9% (inactive). Besides, the fold change in assay [2] (setting [4]) is 0.862 (inactive); in assay [2] (setting [5]), 1.31. The figures for the cell count in assay [2] (setting [6]) and in assay [2] (setting [7]) were 6450 and 7480, respectively. For the same compound, the z-score in assay [3] is -0.495 (inactive).

For `c1ccc2cc(C3=NCCN3)ncc2c1`, the remaining activity in assay [1] was 113% (inactive). In addition, the figures for the fold change in assay [2] (setting [4]) and in assay [2] (setting [5]) were 0.991 (inactive) and 0.685, respectively. In addition, the cell count in assay [2] (setting [6]) came out at 9570; in assay [2] (setting [7]), 9660. In addition, the z-score in assay [3] is -0.34 (inactive).

As to `CC1=C(C(=O)OCCN(Cc2ccccc2)c2ccccc2)C(c2cccc([N+](=O)[O-])c2)C(P2(=O)OCC(C)(C)CO2)=C(C)N1` (stereo not drawn), the remaining activity in assay [1] is 131% (inactive). Besides, the fold change in assay [2] (setting [4]) is 0.992 (inactive); in assay [2] (setting [5]) it was 1.07. Besides, the figures for the cell count in assay [2] (setting [6]) and in assay [2] (setting [7]) were 4790 and 4830, respectively. The z-score in assay [3] was -0.9 (inactive).

Consider `O=C(O)CC/C=C\C[C@@H]1CO[C@H](c2ccccc2Cl)O[C@@H]1c1ccccc1O`, for which the remaining activity in assay [1] is 75.4% (inactive). Moreover, the fold change in assay [2] (setting [4]) is 0.977 (inactive); in assay [2] (setting [5]) it was 0.805. Further, the cell count in assay [2] (setting [6]) worked out at 8270; in assay [2] (setting [7]) it was 8470. In addition, the z-score in assay [3] is 6.17 (active).

`CC1(C)CCC(C)(C)c2cc(C3(c4ccc(C(=O)O)cc4)OCCO3)ccc21`: in assay [1], the remaining activity is 106% (inactive). Also, the values for the fold change in assay [2] (setting [4]) and in assay [2] (setting [5]) were 0.895 (inactive) and 2.19, respectively. The cell count in assay [2] (setting [6]) amounted to 8580; in assay [2] (setting [7]) it was 9580. Further, in assay [3], the z-score is 0.95 (inactive).

With `CCCn1c(=O)c2[nH]c(-c3ccccc3)nc2n(CCC)c1=O`, the remaining activity in assay [1] was 113% (inactive). Also, the fold change in assay [2] (setting [4]) is 1.13 (inactive); in assay [2] (setting [5]), 0.687. The cell count in assay [2] (setting [6]) was 4790; in assay [2] (setting [7]), 4230. In assay [3], the z-score is -0.115 (inactive).

On to `CCCc1c(OCC(O)COc2ccc3c(=O)cc(C(=O)O)oc3c2CCC)ccc(C(C)=O)c1O` (stereo not drawn), for which the remaining activity in assay [1] is 110% (inactive). The fold change in assay [2] (setting [4]) was 0.998 (inactive); in assay [2] (setting [5]), 0.8. In addition, the cell count in assay [2] (setting [6]) came to 8250; in assay [2] (setting [7]), 8260. For the same compound, in assay [3], the z-score was 3.91 (active).

With `CSc1nc(NC2CCCC2)c([N+](=O)[O-])c(NC2CCCC2)n1`, the remaining activity in assay [1] was 104% (inactive). Moreover, the fold change in assay [2] (setting [4]) was 0.932 (inactive); in assay [2] (setting [5]) it was 1.24. Further, the results for the cell count in assay [2] (setting [6]) and in assay [2] (setting [7]) were 7100 and 7620, respectively. In addition, the z-score in assay [3] was -0.215 (inactive).

For `N[C@H](C(=O)O)c1ccc(C(=O)O)c(C(=O)O)c1`, in assay [1], the remaining activity was 126% (inactive). Moreover, the values for the fold change in assay [2] (setting [4]) and in assay [2] (setting [5]) were 0.986 (inactive) and 0.559, respectively. Also, the values for the cell count in assay [2] (setting [6]) and in assay [2] (setting [7]) were 9860 and 10000, respectively. In addition, in assay [3], the z-score is -0.145 (inactive).

As to `CCc1ccccc1OC[C@@H](O)CN[C@H]1CCCc2ccccc21`, in assay [1], the remaining activity was 106% (inactive). Further, the results for the fold change in assay [2] (setting [4]) and in assay [2] (setting [5]) were 0.986 (inactive) and 0.799, respectively. Also, the cell count worked out at 4870 in assay [2] (setting [6]) and 4940 in assay [2] (setting [7]). In addition, in assay [3], the z-score was -0.74 (inactive).

Turning to `O=C(O)c1ccc(-c2ccc3cc(C45CC6CC(CC(C6)C4)C5)c(O)cc3c2)cc1`, the remaining activity in assay [1] was 87.5% (inactive). Besides, the fold change is 1.14 (inactive) in assay [2] (setting [4]) and 1.52 in assay [2] (setting [5]). The results for the cell count in assay [2] (setting [6]) and in assay [2] (setting [7]) were 1990 and 1740, respectively. Also, the z-score in assay [3] was -0.695 (inactive).

Consider `COc1ccc(-n2[nH]c3c4c(ncc3c2=O)CCCCC4)cc1`, for which, in assay [1], the remaining activity is 115% (inactive). For the same compound, the fold change is 0.906 (inactive) in assay [2] (setting [4]) and 1.8 in assay [2] (setting [5]). In addition, the cell count was determined as 8550 in assay [2] (setting [6]) and 9440 in assay [2] (setting [7]). For the same compound, in assay [3], the z-score was 2.12 (active).

As for `c1ccc(N2CCN(Cc3nc4ccccc4[nH]3)CC2)nc1`, the remaining activity in assay [1] is 78.8% (inactive). The fold change was 0.909 (inactive) in assay [2] (setting [4]) and 2.02 in assay [2] (setting [5]). The values for the cell count in assay [2] (setting [6]) and in assay [2] (setting [7]) were 8260 and 9090, respectively. Further, the z-score in assay [3] is 0.04 (inactive).
